Experimental findings from PubChem BioAssay (NCATS) are described below.

Inconclusive results are not listed. Active and inactive are the calls of the source. Calls follow the shape of the dose curve; as a rule, active = well fitted curve in the direction sought with a large enough effect; inconclusive = small, poorly fitted or top-dose-only effect, or another doubt; inactive = no such curve, though single readings can be large; an effect the other way counts as inactive or inconclusive.

The target of assay [1] is Metallo-beta-lactamase type 2 (Klebsiella pneumoniae) (UniProt C7C422). As to the kind of experiment: qHTS to identify inhibitors of the New Delhi Metallo-beta-lactamase (NDM): assay validation screen against the NCATS LOPAC Collection (AID 1794843).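 Also: nitrocefin turnover by NDM-1 measured as 485 nm absorbance at plateau; series mostly up to about 38 µM; % is scaled to controls: 0 for no effect and ±100 for the full control effect.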 In outline: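 NDM-1 at 2 nM final in 50 mM HEPES pH 7.0, 1 uM ZnSO4, 0.01% Tween20, preincubated with LOPAC compounds pinned in DMSO; 50 uM nitrocefin (stock) added. Hydrolysis read as absorbance at 485 nm in the plateau phase.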
(In general: qHTS replaces the single test concentration by a dilution series.)

In assay [2] the target is Phospholipid hydroperoxide glutathione peroxidase GPX4 (Homo sapiens) (UniProt P36969). As to the kind of experiment: Primary qHTS Assay for Inhibitors of Recombinant Selenoprotein Glutathione Peroxidase 4 (GPX4) (AID 1845192). Also: nearly all actives have a fitted effect of over 65% in size. In outline:
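GR-coupled assay: recombinant GPX4 preincubated 30 min with compound at room temperature; final 200 nM GPX4, 1 mM GSH, 0.5 mM cumene hydroperoxide, 0.5 mM NADPH, 100 nM GR, 0.01% BSA, pH 7.5 Tris. NADPH fluorescence (340/450 nm) read at 0 and 15 min.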

Assay [3] has as its target Glutathione peroxidase 1 (Homo sapiens) (UniProt P07203). The assay can be described thus: Primary qHTS Assay for Inhibitors of Recombinant Selenoprotein Glutathione Peroxidase 1 (GPX1) (AID 1845191). Also: nearly all actives have a fitted effect of over 65% in size. Also: potency is read from the fitted curve at half-maximal effect. The gist of the method:
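GR-coupled assay: compounds preincubated 30 min at room temperature with GPX1, then reaction started with CHP; final 10 nM GPX1, 1 mM GSH, 0.5 mM CHP, 0.5 mM NADPH, 100 nM GR, 0.01% BSA, pH 7.5 Tris buffer. NADPH fluorescence (340/450 nm) read at 0 and 15 min.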

The target of assay [4] is Nuclear receptor subfamily 1 group I member 3 (Homo sapiens) (UniProt Q14994). The assay can be described thus: Primary qHTS for antagonist of constitutive androstane receptor (CAR) against the NCATS DSHEA and TCM libraries (AID 1794836).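 Also: HepG2 cells stably expressing hCAR with CYP2B6 luciferase reporter stimulated by CITCO; series mostly up to about 40 µM.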 In outline:
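HepG2-CYP2B6-hCAR cells, attached 5 h, given compounds plus CITCO agonist […], incubated 24 h at 37 C. Luciferase luminescence read, multiplexed with CellTiter-Fluor viability (Ex/Em 405/540 nm).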

Assay [5] concerns the target Phenylethanolamine N-methyltransferase (Homo sapiens) (UniProt P11086). The assay can be described thus: Confirmatory Screen for Target Class Profiling of Small Molecule Inhibitors of Methyltransferases (AID 1745852). Conditions: MTase-Glo luminescence, SAH detection, recombinant enzyme; measured here: PNMT max response; stronger effect = lower value.
A short description of assay [6]: NCATS anti-infectives library activity on HEK293 viability as a counter-qHTS vs the C. elegans viability qHTS (AID 1745854).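 Also: HEK293 cells exposed to compounds for 24 hr before the viability read; % is scaled to controls: 0 for no effect and ±100 for the full control effect.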 The gist of the method:
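Compounds were acoustically plated (several concentrations, 1:5, final up to 41.7 uM), then 1500 HEK293 cells added per well and incubated 24 hr at 37C, 5% CO2. CellTiter-Glo was added and luminescence read after 10 min.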

A short description of assay [7]: Quantitative High-Throughput drug screen in 47 multiple myeloma cell lines against the NCATS MIPE library collection: Delta47_JCRB cell viability assay (AID 1918925; also: nearly all actives have a fitted effect of over 45% in size; also: potency is read from the fitted curve at half-maximal effect). In outline:
(§1)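 Myeloma cells (500 per well) were exposed to MIPE 4.0 compounds by pin transfer and incubated 48 hours at 37C, 5% CO2. Viability was read as ATP by CellTiter-Glo luminescence, normalised to DMSO (100%) and media-only (0%) wells.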

Assay [8] is described as follows: Quantitative High-Throughput drug screen in 47 multiple myeloma cell lines against the NCATS MIPE library collection: AMO1_DSMZ cell viability assay (AID 1918927; also: nearly all actives have a fitted effect of over 30% in size; also: potency is read from the fitted curve at half-maximal effect). In outline:
as §1

A short description of assay [9]: Quantitative High-Throughput drug screen in 47 multiple myeloma cell lines against the NCATS MIPE library collection: ARP1_JJKsccF8 cell viability assay (AID 1918928; also: nearly all actives have a fitted effect of over 40% in size; also: potency is read from the fitted curve at half-maximal effect). In outline:
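Myeloma cells at 500 per well in 1536-well format treated with MIPE 4.0 library by pin transfer for 48 h at 37C, 5% CO2. Viability from ATP luminescence (CellTiter-Glo), normalized to DMSO (100%) and media-only (0%) wells.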

Assay [10] can be described thus: Quantitative High-Throughput drug screen in 47 multiple myeloma cell lines against the NCATS MIPE library collection: ARD_JJKsccE7 cell viability assay (AID 1918929; also: potency is read from the fitted curve at half-maximal effect). In outline: as §1
A short description of assay [11]: Primary fluorescence-based thiol-reactive (MSTI) qHTS assay for identification of artifact compounds. (AID 1845221).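 Also: series mostly up to about 54 µM; thiol-reactive compounds lower the probe fluorescence signal; nearly all actives have a fitted effect of over 65% in size.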 The gist of the method:
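qHTS titration of compound; 4 uM MSTI, PBS pH 7.4, 2% DMSO; 1 h RT, dark; fluorescence 525/598 nm; normalized to Acetyl-MSTI and MSTI; 4-parameter Hill fit.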

Assay [12] deals with Nanoluciferase (engineered Oplophorus gracilirostris luciferase). The assay can be described thus: Primary Nanoluciferase (NLuc) qHTS assay for identification of artifact compounds. (AID 1845222).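 Also: NLuc secreted into diluted conditioned medium of S16 cells; series mostly up to about 54 µM; 0% = DMSO and -100% = no enzyme.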 In outline: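 S16 cell supernatant NLuc, 1:55; cpds qHTS; 15 min RT dark; Nano-Glo substrate 1:100, 5 min; luminescence; Hill fit of % inhibition.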
For assay [13], the target named is Luciferin 4-monooxygenase (Photinus pyralis) (UniProt P08659). As to the kind of experiment: Primary firefly luciferase (FLuc) qHTS assay for identification of artifact compounds. (AID 1845220). Also: nearly all actives have a fitted effect of over 60% in size. Conditions: outcome: dose series up to 54.1 µM. The gist of the method:
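Enzymatic FLuc inhibition assay: compounds pre-exposed to luciferin/ATP (10 uM each) for 15 min, then purified P. pyralis enzyme at 10 nM added. Read-out: luminescence at 5 min.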

Assay [14] can be described thus: Primary redox qHTS assay for identification of artifact compounds. (AID 1845223). The gist of the method: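 Amplex Red (25 uM) and HRP (250 mU/mL) in HBSS, with compounds for 15 min, then 250 uM DTT for 30 min, room temperature, dark. Fluorescence 525/598 nm read; normalized to DMSO and 10 uM DA3003; Hill fit.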

Sequence of Phospholipid hydroperoxide glutathione peroxidase GPX4 (Homo sapiens) (P36969 whole entry, looked up): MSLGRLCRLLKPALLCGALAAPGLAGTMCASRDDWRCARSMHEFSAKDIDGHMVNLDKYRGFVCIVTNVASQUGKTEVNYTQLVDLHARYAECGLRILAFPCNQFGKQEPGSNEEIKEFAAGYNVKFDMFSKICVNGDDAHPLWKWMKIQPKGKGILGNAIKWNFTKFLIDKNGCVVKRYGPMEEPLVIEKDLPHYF
Sequence of Phenylethanolamine N-methyltransferase (Homo sapiens) (P11086 whole entry, looked up): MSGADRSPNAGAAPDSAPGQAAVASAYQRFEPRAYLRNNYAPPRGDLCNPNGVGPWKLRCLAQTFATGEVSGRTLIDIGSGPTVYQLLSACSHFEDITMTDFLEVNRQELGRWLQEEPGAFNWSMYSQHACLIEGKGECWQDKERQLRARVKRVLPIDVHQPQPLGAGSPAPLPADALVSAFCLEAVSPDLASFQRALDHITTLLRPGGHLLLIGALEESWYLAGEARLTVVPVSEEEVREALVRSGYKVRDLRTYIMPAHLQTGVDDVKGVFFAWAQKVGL
Sequence of Glutathione peroxidase 1 (Homo sapiens) (P07203 whole entry, looked up): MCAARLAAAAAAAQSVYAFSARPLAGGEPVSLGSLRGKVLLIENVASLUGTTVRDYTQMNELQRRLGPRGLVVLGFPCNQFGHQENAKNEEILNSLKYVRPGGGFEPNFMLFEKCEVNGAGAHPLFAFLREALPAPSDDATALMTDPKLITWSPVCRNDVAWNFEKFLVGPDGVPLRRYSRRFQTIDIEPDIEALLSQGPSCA
Sequence of Metallo-beta-lactamase type 2 (Klebsiella pneumoniae) (C7C422 whole entry, looked up): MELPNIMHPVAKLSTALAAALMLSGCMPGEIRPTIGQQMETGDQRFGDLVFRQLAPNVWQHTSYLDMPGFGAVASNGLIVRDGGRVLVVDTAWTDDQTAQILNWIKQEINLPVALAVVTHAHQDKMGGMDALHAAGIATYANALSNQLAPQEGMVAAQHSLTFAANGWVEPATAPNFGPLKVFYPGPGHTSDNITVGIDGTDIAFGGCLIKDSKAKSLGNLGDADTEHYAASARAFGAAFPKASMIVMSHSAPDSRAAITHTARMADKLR
Sequence of Nuclear receptor subfamily 1 group I member 3 (Homo sapiens) (Q14994 whole entry, looked up): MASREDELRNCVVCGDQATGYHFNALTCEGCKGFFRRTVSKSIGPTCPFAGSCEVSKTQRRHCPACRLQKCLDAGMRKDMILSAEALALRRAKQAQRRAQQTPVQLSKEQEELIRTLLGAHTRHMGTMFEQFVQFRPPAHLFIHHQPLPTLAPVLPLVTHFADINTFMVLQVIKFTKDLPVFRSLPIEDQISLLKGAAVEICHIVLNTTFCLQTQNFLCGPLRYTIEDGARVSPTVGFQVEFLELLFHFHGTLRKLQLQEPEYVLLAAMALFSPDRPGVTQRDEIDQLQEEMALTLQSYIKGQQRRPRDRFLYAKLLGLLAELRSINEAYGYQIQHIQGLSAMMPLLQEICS

Take `CC(CCc1ccccc1)NC(C)C(O)c1ccc(O)cc1` (stereo not given): the outcome in [1] is “inactive”. In addition, in [2], the Potency entry was “inactive”.

In the case of `NN=C(N)N`, the outcome in assay [1] is “inactive”. For the same compound, the Potency result in assay [3] and in assay [2] was “inactive” in each case.

Consider `O=c1c(O)c(-c2ccc(O)c(O)c2)oc2cc(O)cc(O)c12`, for which, in assay [4], the outcome is “inactive”.

Take `CCCN1CCC[C@@H]2Cc3nc(N)ncc3C[C@H]21`: the outcome in assay [1] was “inactive”. In assay [2], the Potency entry is “inactive”.

Regarding `c1ccc2c(c1)OCC(C1=NCCN1)O2` (stereo not given), in assay [1], the outcome was “inactive”. Moreover, the Potency entry in assay [2] is “inactive”.

Consider `CCC1(C2=NCCN2)Cc2ccccc2O1` (stereo not given), for which, in [1], the outcome is “inactive”. The Potency entry in assay [3] and in [2] was “inactive” throughout.

With `CC[N+](CC)(CC)CC`, the activity in [5] amounted to 4.2%.

Take `Cc1ncc(CNC(=O)N(CCCl)N=O)c(N)n1`: the outcome in assay [1] is “inactive”. For the same compound, the Potency result in assay [2] is “inactive”.

With `CC[C@@H](CO)NC(=O)[C@@H]1C=C2c3cccc4c3c(cn4C)C[C@H]2N(C)C1`, in [5], the activity was -4.59%. Besides, the outcome in assay [1] was “inactive”. Further, the Potency entry in assay [2] is “inactive”.

For `O=c1[nH]c2ccccc2n1CCCN1CCC(n2c(=O)[nH]c3cc(Cl)ccc32)CC1`, the outcome in [1] is “inactive”. Moreover, the Potency result in assay [3] and in assay [2] was “inactive” in each case.

In the case of `NCC(CC(=O)O)c1ccc(Cl)cc1` (stereo not given), the outcome in [6] and in assay [1] was “inactive” in each case. Also, the Potency result in [3] and in [2] was “inactive” in each case.

Turning to `Cc1ccc(S(=O)(=O)N[C@@H](CCCCN)C(=O)CCl)cc1`, the outcome in [1] is “inactive”. In addition, the Potency result in assay [3] and in assay [2] was “inactive” in each case.

As to `Cc1cccc(C)c1NC1=NCCCS1`, in [1], the outcome was “inactive”. Moreover, the Potency result in assay [3] and in [2] was “inactive” throughout.

As to `N#CC(C#N)=Cc1ccc(O)c(O)c1`, the activity in assay [5] was -1.74%. Moreover, the Potency entry in [2] is “inactive”.

Take `CC(=O)[C@H]1CC[C@H]2[C@@H]3CC[C@H]4C[C@](C)(O)CC[C@]4(C)[C@H]3CC[C@]12C`: the outcome in [1] was “inactive”. For the same compound, the Potency result in assay [3] and in assay [2] was “inactive” in each case.

`CNCC(O)c1ccc(O)cc1` (stereo not given): in [1], the outcome was “inactive”. Moreover, the Potency entry in assay [3], in assay [2], in assay [7], in assay [8], in assay [9] and in assay [10] was “inactive” each time.

Regarding `Cc1cc(SCc2sc(-c3ccc(C(F)(F)F)c(F)c3)nc2C)ccc1OCC(=O)O`, the Potency in [3] is 12800 nM (active). In addition, the Potency result in assay [2] was “inactive”. The outcome in assay [11] and in assay [12] was “inactive” each time.

Consider `Cc1cccc(C)c1NC(=O)CN1CCCC1=O`, for which the outcome in [1] was “inactive”. Besides, the Potency entry in assay [2], in [7], in assay [9] and in [10] was “inactive” in each case.

With `c1ccc2c(c1)Nc1ccccc1S2`, the Potency result in [3] and in assay [2] was “inactive” each time.

Turning to `CC[C@@H](CO)NC(=O)[C@@H]1C=C2c3cccc4[nH]cc(c34)C[C@H]2N(C)C1`, the outcome in assay [1] was “inactive”. Besides, in [2], the Potency result was “inactive”.

In the case of `O=c1[nH]c2ccccc2n1C1CCN(CCCC(c2ccc(F)cc2)c2ccc(F)cc2)CC1`, the outcome in [1], in [13], in [11], in [12] and in [14] was “inactive” each time. Besides, the Potency entry in assay [2] is “inactive”.

On to `CCC(C(N)=O)N1CCCC1=O` (stereo not given), for which the Potency entry in assay [3] and in [2] was “inactive” each time.

With `C=C(C)[C@H]1Cc2c(ccc3c2O[C@@H]2COc4cc(OC)c(OC)cc4[C@@H]2C3=O)O1`, the Potency result in assay [3] and in assay [2] was “inactive” each time. In addition, the Potency in assay [7] was 118 nM (active); in assay [8] it was 469 nM (active); in [9], 526 nM (active); in assay [10] it was 332 nM (active).

`C[C@H]1O[C@@H](O[C@H]2[C@@H](O)C[C@H](O[C@H]3[C@@H](O)C[C@H](O[C@H]4CC[C@@]5(C)[C@H](CC[C@@H]6[C@@H]5CC[C@]5(C)[C@@H](C7=CC(=O)OC7)CC[C@]65O)C4)O[C@@H]3C)O[C@@H]2C)C[C@H](O)[C@@H]1O`: the Potency result in [3] and in assay [2] was “inactive” in each case. The outcome in assay [13], in assay [11], in [12] and in [14] was “inactive” throughout.

On to `OCCOc1ccccc1`, for which the Potency entry in assay [3] and in assay [2] was “inactive” throughout.

As to `O=[N+]([O-])c1cc([As](=O)(O)O)ccc1O`, the Potency entry in assay [3] and in assay [2] was “inactive” in each case.

As to `CC(C)=CC1C(C(=O)OCc2cccc(Oc3ccccc3)c2)C1(C)C` (stereo not given), the Potency result in assay [3] and in assay [2] was “inactive” each time.

In the case of `CNC(=O)N1N=C(c2ccc(N)cc2)c2cc3c(cc2CC1C)OCO3` (stereo not given), the Potency entry in assay [3] and in [2] was “inactive” throughout. For the same compound, the outcome in assay [13], in assay [12] and in [14] was “inactive” in each case. Further, the Potency was 1480 nM (active) in [7], 1870 nM (active) in assay [8] and 2350 nM (active) in [10].

`CC(C)NCC(O)c1ccccc1Cl` (stereo not given): the Potency result in [3] and in assay [2] was “inactive” each time.

As for `CC(=O)Nc1cc([As](=O)(O)O)ccc1O`, the Potency result in [3] and in assay [2] was “inactive” throughout.

In the case of `Clc1ccc(COC(Cn2ccnc2)c2ccc(Cl)cc2Cl)cc1` (stereo not given), the Potency result in assay [3] and in assay [2] was “inactive” throughout.

Regarding `Cn1c(CCCC(=O)O)nc2cc(N(CCCl)CCCl)ccc21`, in assay [1], the outcome was “inactive”. Further, the Potency entry in assay [2] and in [10] was “inactive” throughout. The Potency in [7] is 1180 nM (active).

With `COC[C@H]1OC(=O)c2coc3c2[C@@]1(C)C1=C(C3=O)C2CCC(=O)[C@@]2(C)C[C@H]1OC(C)=O` (stereo not given in full), the Potency entry in assay [3] and in assay [2] was “inactive” in each case. In addition, the outcome in assay [13] and in assay [12] was “inactive” each time. The Potency in assay [7] was 46.9 nM (active); in assay [8], 8330 nM (active); in assay [9], 1480 nM (active); in assay [10] it was 14800 nM (active).

Take `CC(O)(CS(=O)(=O)c1ccc(F)cc1)C(=O)Nc1ccc(C#N)c(C(F)(F)F)c1` (stereo not given): the outcome in assay [1], in assay [13], in assay [11], in assay [12] and in [14] was “inactive” in each case. The Potency result in [2] was “inactive”. Besides, the Potency was 296 nM (active) in [7], 662 nM (active) in assay [8] and 1660 nM (active) in assay [10].

Consider `CC(C)(C)NCC(O)c1cc(Cl)c(N)c(Cl)c1` (stereo not given), for which the Potency entry in assay [3] and in assay [2] was “inactive” in each case.
